From PubChem BioAssay (NCATS)
Records with an inconclusive call do not appear. Active and inactive are the calls of the source. Calls follow the shape of the dose curve; as a rule, active = well fitted curve in the direction sought with a large enough effect; inconclusive = small, poorly fitted or top-dose-only effect, or another doubt; inactive = no such curve, though single readings can be large; an effect the other way counts as inactive or inconclusive.

Tests used:
[1] = P-glycoprotein substrates identified in KB-3-1 adenocarcinoma cell line, qHTS therapeutic library screen (AID 1346986); details: KB-3-1 parental cells viability, CellTiter-Glo, 72 h; series mostly up to 44.5 µM; also: nearly all actives have a fitted effect of over 60% in size
Summary of the method: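 Using luminescence to quantify ATP, parental and P-gp-overexpressing KB cells were compared after 72 h compound titration. KB-8-5-11 was also run with the P-gp inhibitor tariquidar.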

[2] = P-glycoprotein substrates identified in KB-8-5-11 adenocarcinoma cell line, qHTS therapeutic library screen (AID 1346987); details: KB-8-5-11 (P-gp overexpressing) viability, CellTiter-Glo, 72 h; series mostly up to 44.5 µM; also: nearly all actives have a fitted effect of over 65% in size; as to activity change, negative = cytotoxicity: % is scaled to controls: 0 for no effect and ±100 for the full control effect
Summary of the method: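 In this qHTS, P-gp-rich KB-8-5-11 cells received library compounds across a concentration range. Viability was quantified by luminescence after 72 h at 37 degree C.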

[3] = system: Zika virus NS2B-NS3 protease (linked construct); assay: Primary screen NINDS Rhodamine qHTS for Zika virus inhibitors (AID 1347160); details: purified NS2B-NS3 protease, Rhodamine110 substrate fluorescence; series mostly up to 33.1 µM; also: nearly all actives have a fitted effect of over 55% in size; as to activity change, negative = inhibition: % is scaled to controls: 0 for no effect and ±100 for the full control effect
Summary of the method: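 Rhodamine110-peptide cleavage (1.5 µM substrate) by 25 nM linked NS2B-NS3 enzyme at pH 8.0 (Tris, Tween 20), after 15 min RT preincubation with compounds; 15-min fluorescence change normalized to controls and Hill-fitted.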

[4] = system: Zika virus NS2B-NS3 protease (unlinked complex); assay: Primary screen GU Rhodamine qHTS for Zika virus inhibitors: Unlinked NS2B-NS3 protease assay (AID 1347159); details: Recombinant ZIKV NS2B-NS3 protease, Rhodamine110 substrate fluorescence; series mostly up to 107 µM; also: % is scaled to controls: 0 for no effect and ±100 for the full control effect; nearly all actives have a fitted effect of over 60% in size
Summary of the method: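 Percent inhibition came from the 15-min rise in Rhodamine110 fluorescence (1.5 microM substrate, ~15% conversion), normalized to no-inhibitor and no-enzyme wells and Hill-fitted. Unlinked protease, 25 nM, pH 8.0 Tris buffer; compounds up to 114 microM, 15-min preincubation.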

COc1cc(/C=C/C(=O)OC[C@H]2O[C@@H](OC3CC(C)=C(C(=O)O)C(C)(C)C3)[C@H](O)[C@@H](O)[C@@H]2O)cc(OC)c1O (stereo partly specified)
inactive: Potency [1] | Potency [2] | Potency [3]

CC1OC(O[C@@H]2[C@H](O)[C@@H](OC3OC(CO)C(O)C(O)C3O)[C@H](OC(=O)[C@]34CCC(C)(C)C[C@H]3C3=CCC5[C@@]6(C)CC[C@H](O[C@@H]7O[C@H](C(=O)O)[C@@H](O)[C@H](O[C@@H]8OC[C@@H](O)[C@H](O)[C@H]8O)[C@H]7O[C@@H]7O[C@H](CO)[C@H](O)[C@H](O)[C@H]7O)[C@@](C)(C=O)C6CC[C@@]5(C)[C@]3(C)C[C@H]4O)O[C@@H]2C)C(O)C(O)C1OC1OCC(O)C(O)C1O (stereo partly specified)
inactive: outcome [1] inactive [at 5.11 µM] | outcome [2] inactive [at 5.11 µM] | activity change, negative = inhibition [4] 87.6% [at 19.1 µM] | Potency [3]

COC(=O)C1=CO[C@@H](O[C@@H]2O[C@H](CO)[C@@H](O)[C@H](O)[C@H]2O)C2C1CC(O)C2C (stereo partly specified)
inactive: Potency [1] | Potency [2] | Potency [4] | Potency [3]

C=C1C[C@H](O)[C@@H](O)[C@@]2(C)C1[C@@H](O)[C@H]1OC(=O)C3[C@@H](C)[C@@H](O)[C@H](O)C2[C@]31C (stereo partly specified)
inactive: Potency [1] | Potency [2] | Potency [4] | Potency [3]

CCN1CCN(C(=O)N[C@@H](C(=O)N[C@@H]2C(=O)N3[C@@H]2SC(C)(C)[C@@H]3C(=O)O)c2ccccc2)C(=O)C1=O
inactive: Potency [1] | Potency [2] | Potency [4] | Potency [3]

C=C1C(OC(C)=O)CCC2(C)CC3(O)OC(=O)C(C)=C3CC12 (stereo unspecified)
inactive: Potency [1] | Potency [2] | Potency [4] | Potency [3]

O=C(Nc1ccn(Cc2c(F)cccc2C(F)(F)F)n1)c1c(F)cccc1F
inactive: outcome [1] inactive [at 9.29 µM] | activity change, negative = cytotoxicity [2] 7.74% [at 9.29 µM] | Potency [4] | Potency [3]

CC(=O)OC1CC2C(C)(C)C(=O)C=CC2(C)C2CC(=O)C3=C(CCC3C3=CC(O)OC3=O)C12C (stereo unspecified)
inactive: Potency [1] | Potency [2] | Potency [3]

C[C@@H]1C[C@H]2OC(=O)[C@@]3(C)CCC[C@](C)(C23)[C@@]1(O)CCC1=CC(=O)OC1O (stereo partly specified)
inactive: Potency [1] | Potency [2] | Potency [3]

CC1(CO)CCCC2(C)C3COC(=O)C3=CC(O)C12 (stereo unspecified)
inactive: Potency [1] | Potency [2] | Potency [3]

C/C=C1/[C@H](O[C@@H]2O[C@H](CO)[C@@H](O)[C@H](O)[C@H]2O)OC=C(C(=O)OC)[C@H]1CC(=O)OCCc1ccc(OC(=O)C[C@@H]2C(C(=O)OC)=CO[C@@H](O[C@@H]3O[C@H](CO)[C@@H](O)[C@H](O)[C@H]3O)/C2=C/C)cc1
inactive: outcome [1] inactive [at 9.29 µM] | activity change, negative = cytotoxicity [2] 6.56% [at 9.29 µM] | Potency [3]

N=C(N)c1ccc2nc(-c3cc(CC(=O)NC(CC(=O)O)C(=O)O)cc(-c4cc(S(N)(=O)=O)ccc4O)c3O)[nH]c2c1 (stereo unspecified)
inactive: Potency [1] | Potency [2] | Potency [3]

CC(=O)/C=C/C1(O)C(C)CC(O[C@@H]2O[C@H](CO)[C@@H](O)[C@H](O)[C@H]2O)CC1(C)C (stereo partly specified)
inactive: Potency [1] | Potency [2] | Potency [3]

C=C1CC[C@H]2[C@@](C)(CCC(O)[C@@]2(C)CO)[C@@H]1/C=C/C(=C\C(=O)O)C(=O)O (stereo partly specified)
inactive: Potency [1] | Potency [2] | Potency [3]

CC(C)=CCC(O)[C@](C)(O)C1[C@H](O)C[C@@]2(C)C3CC=C4C(C[C@H](O)[C@@H](O[C@@H]5O[C@H](CO)[C@@H](O)[C@H](O)[C@H]5O)C4(C)C)[C@]3(C)C(=O)C[C@]12C (stereo partly specified)
inactive: Potency [1] | Potency [2] | Potency [3]

O=C(N[C@@H]1CC[C@@H](c2cccc(F)c2F)CN(CC(F)(F)F)C1=O)N1CCC(n2c(=O)[nH]c3ncccc32)CC1
inactive: Potency [1] | Potency [2] | Potency [3]

CC1(C)CC[C@]2(C(=O)O[C@@H]3O[C@H](CO)[C@@H](O)[C@H](O)[C@H]3O)CC[C@]3(C)C(=CCC4[C@@]5(C)C[C@@H](O)[C@H](O)[C@@](C)(CO)C5[C@H](O)C[C@]43C)C2[C@@H]1O (stereo partly specified)
inactive: Potency [1] | Potency [2] | Potency [3]

CC1(C)C=Cc2c(ccc3c2[N+]([O-])=C2C3(O)CC34NC(=O)C5(CCCN5C3=O)CC4C2(C)C)O1 (stereo unspecified)
inactive: Potency [1] | Potency [2] | Potency [3]

CC(C)(O)C1CC=C(C(=O)OC[C@H]2O[C@@H](Oc3cc(C(=O)O)cc(O)c3O)[C@H](O)[C@@H](O)[C@@H]2O)CC1 (stereo partly specified)
inactive: Potency [1] | Potency [2] | Potency [3]

C/C=C/C=C/C=C/C(=O)O[C@@H]1C=C(CO)[C@](O)(CO)[C@@]2(C)CCCC(C)(C)[C@H]12
inactive: Potency [1] | Potency [2] | Potency [3]
